From PubChem BioAssay
A number with no mark means an inactive call. Activity calls are given as the source filed them.

Molecular target: Dihydroorotate dehydrogenase (quinone), mitochondrial (Plasmodium falciparum (isolate 3D7)) (UniProt Q08210)
Test: PfDHODH enzyme inhibitors, primary screen, biochemical, C-terminal His tag, absorbance 600 nm (AID 1175);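 note: recombinant parasite enzyme with a five histidine tag at its C terminus; test concentration not given here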
Details: DCIP absorbance 600 nm, higher = more signal, called active from +8 up or from −8 down

Chain of Dihydroorotate dehydrogenase (quinone), mitochondrial (Plasmodium falciparum (isolate 3D7)) (Q08210 whole entry, looked up): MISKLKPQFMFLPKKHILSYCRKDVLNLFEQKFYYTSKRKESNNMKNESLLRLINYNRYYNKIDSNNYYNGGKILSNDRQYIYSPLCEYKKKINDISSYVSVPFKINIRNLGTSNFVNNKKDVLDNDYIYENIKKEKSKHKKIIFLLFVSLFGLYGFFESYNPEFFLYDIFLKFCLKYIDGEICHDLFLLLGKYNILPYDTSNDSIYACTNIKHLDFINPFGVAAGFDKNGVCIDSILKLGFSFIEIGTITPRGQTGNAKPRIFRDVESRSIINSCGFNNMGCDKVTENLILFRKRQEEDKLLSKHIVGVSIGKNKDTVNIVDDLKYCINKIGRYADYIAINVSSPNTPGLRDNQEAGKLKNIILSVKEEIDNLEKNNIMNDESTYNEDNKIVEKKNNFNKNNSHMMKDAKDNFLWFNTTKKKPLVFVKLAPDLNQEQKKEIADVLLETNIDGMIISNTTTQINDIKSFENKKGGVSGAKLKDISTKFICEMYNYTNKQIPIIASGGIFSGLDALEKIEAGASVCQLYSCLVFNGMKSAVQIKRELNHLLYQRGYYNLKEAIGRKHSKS

Structure (SMILES)	composite z-score
COc1ccc(C(=O)Nc2ccc3c(c2)[C@]2(O[C@@H](CCO)[C@H]([Si](C)(C)c4ccc(OC)cc4)[C@H]2C)C(=O)N3Cc2ccccc2)cc1	-0.454
COc1ccc([Si](C)(C)[C@@H]2[C@@H](CCO)O[C@]3(C(=O)N(Cc4ccccc4)c4ccc(N5CCCCC5=O)cc43)[C@H]2C)cc1	-2.04
C#CCNS(=O)(=O)N(C)C	0.196
COCCCNC(=O)[C@]1(CCS(=O)(=O)c2ccccc2)N=C(c2ccc(OCCCO)cc2)O[C@@H]1c1ccccc1	0.888
CC(=O)NCCCC[C@@H]1NC(=O)[C@@H]2C[C@H](C(=O)NCCCC[N+](C)(C)C)[C@H](c3cccc(OCCO)c3)N2C1=O	-22.3 (active)
CCCC[C@@H](O)C1=C(COc2ccccc2)Cn2c(=O)n(-c3ccccc3)c(=O)n2[C@H]1CO	-1.05
C=CCOC(=O)[C@H]1[C@@H]2C(=O)O[C@@H](c3ccccc3)[C@@H](c3ccccc3)N2[C@@H](c2ccc(OCCOC(=O)[C@H]3C[C@H]4C(=O)N[C@@H](CCCCN(C)C)C(=O)N4[C@H]3c3ccc(O)cc3)cc2)[C@]12C(=O)Nc1ccccc12	0.279
C=CCNC(=O)[C@H]1[C@@H]2C(=O)O[C@@H](c3ccccc3)[C@@H](c3ccccc3)N2[C@@H](c2ccc(OCCO)cc2)[C@]12C(=O)N(C(=O)OCCOC)c1ccc(C#CC3=CCCCC3)cc12	-0.91
COC(=O)[C@@]1(Cc2ccccc2)[C@H]2c3cc(C(=O)N4CCCC4)n(Cc4ccc(OC(F)(F)F)cc4)c3C[C@H]2CN1C(=O)c1ccccc1	0.868
